# TLR4-MyD88 inh: TLR4-MyD88 interaction inhibition | O00206 | Cell-based TLR4-MyD88 binding inhibition assay | inhibition, % at 10 µM | 0.06% of 16,000 active | AID 811; in the data active = inhibition above about 45%
# rat GALR2 ag: GALR2 (rat) receptor agonism | O08726 | cell-based GALR2 agonist screen | activation, % at 10 µM | 0.5% of 16,000 active; in the data active = activation above about 15%
# NOTCH agonist: agonists of NOTCH signaling | NOTCH signaling luciferase reporter cells, luminescence | activation, % at 2.5 µM | 0.4% of 15,000 active | AID 434982; in the data active = activation above about 2.2%
# S1P1 ag: S1P1 (human) receptor agonism. 1.5% of 16,000 active. AID 1044. activation, % at 4.5 µM. S1P1 agonist cell-based reporter assay; in the data active = activation above about 80%
# Starred values were filed as active, the others as inactive. An excerpt weighted towards active compounds, which were near 2.6% of everything screened.
SMILES,TLR4-MyD88 inh,rat GALR2 ag,NOTCH agonist,S1P1 ag
CNC(=O)O/N=C/c1ccc(F)c(Cl)c1,-3,-4,0,-5
O=[N+]([O-])c1ccc(CS(=O)(=O)C(Cl)(Cl)Cl)o1,-3,-10,-1,96*

# From PubChem
